Data taken from PubChem BioAssay (NCATS).
Results filed as inconclusive are left out. The source made the active and inactive calls. Calls follow the shape of the dose curve; as a rule, active = well fitted curve in the direction sought with a large enough effect; inconclusive = small, poorly fitted or top-dose-only effect, or another doubt; inactive = no such curve, though single readings can be large; an effect the other way counts as inactive or inconclusive.

Assays:
[1] = test system: CRL-7250; assay: Cytotoxic Profiling of Annotated Libraries Using Quantitative High-Throughput Screening (AID 1296008); settings: Five cell lines viability, CellTiter-Glo ATP luminescence, 48-72 h; max response: hits give low values; also: nearly all actives have a fitted effect of over 60% in size; as to max response: % is scaled to controls: 0 for no effect and ±100 for the full control effect
Method in brief: (§1)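 Cytotoxicity was measured as CellTiter-Glo ATP luminescence, read after 10 min at room temperature. Compound treatment of the cells lasted 48 or 72 hr at 37 degrees Celsius in a qHTS format.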

[2] = test system: HEK293; assay: as above; settings: Five cell lines viability, CellTiter-Glo ATP luminescence, 48-72 h; max response: hits give low values
Method in brief: as §1

[3] = test system: HaCat; assay: as above; settings: Five cell lines viability, CellTiter-Glo ATP luminescence, 48-72 h; max response: hits give low values
Method in brief: as §1

[4] = test system: KB-3-1; assay: as above; settings: Five cell lines viability, CellTiter-Glo ATP luminescence, 48-72 h; max response: hits give low values
Method in brief: as §1

[5] = test system: NIH3T3; assay: as above; settings: Five cell lines viability, CellTiter-Glo ATP luminescence, 48-72 h; max response: hits give low values
Method in brief: as §1

[6] = test system: HACAT; assay: qHTS assay to identify novel small-molecules to repurpose for Merkel cell carcinoma treatment (AID 1296009); settings: MCC and control cell lines, CellTiter-Glo viability, 72 h; at 44.8 µM (top of the series) unless noted; also: nearly all actives have a fitted effect of over 60% in size
Method in brief: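 Cell viability measured by CellTiter-Glo following 72 hr compound treatment at 37 degree celsius, with NPC and MIPE libraries tested in 8- and 11-point concentration series.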

[7] = test system: C33A; assay: Primary qHTS to identify gynecologic anti-cancer compounds using libraries of approved drugs and bioactive compounds (AID 1345084); settings: Gynecologic cancer cell panel viability, ATPlite luminescence, 48 h; series mostly up to 57.5 µM; also: % is scaled to controls: 0 for no effect and ±100 for the full control effect; nearly all actives have a fitted effect of over 55% in size
Method in brief: (§2)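 ATP-based viability (ATPlite), 1,000 cells/well, 16 h pre-incubation, 48 h compound at 37 C, 5% CO2, 15 min RT before read.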

[8] = test system: CAOV3; assay: as above; settings: Gynecologic cancer cell panel viability, ATPlite luminescence, 48 h; series mostly up to 57.5 µM
Method in brief: as §2

[9] = test system: CASKI; assay: as above; settings: Gynecologic cancer cell panel viability, ATPlite luminescence, 48 h; series mostly up to 57.5 µM
Method in brief: as §2

[10] = test system: Es-2; assay: as above; settings: Gynecologic cancer cell panel viability, ATPlite luminescence, 48 h; series mostly up to 57.5 µM
Method in brief: as §2

[11] = test system: HeLa; assay: as above; settings: Gynecologic cancer cell panel viability, ATPlite luminescence, 48 h; series mostly up to 57.5 µM
Method in brief: as §2

[12] = test system: Hek293T; assay: as above; settings: Gynecologic cancer cell panel viability, ATPlite luminescence, 48 h, control line for the selectivity index; series mostly up to 57.5 µM
Method in brief: as §2

[13] = test system: JEG-3; assay: as above; settings: Gynecologic cancer cell panel viability, ATPlite luminescence, 48 h; series mostly up to 57.5 µM
Method in brief: as §2

[14] = test system: OV90; assay: as above; settings: Gynecologic cancer cell panel viability, ATPlite luminescence, 48 h; series mostly up to 57.5 µM
Method in brief: as §2

[15] = test system: PA-1; assay: as above; settings: Gynecologic cancer cell panel viability, ATPlite luminescence, 48 h; series mostly up to 57.5 µM
Method in brief: as §2

CC(=O)C1CCC(=O)N1Cc1ccccc1 (stereo not given)
inactive: outcome [1] | max response [2] -9.27% | outcome [3] | max response [4] -4.66% | max response [5] 3.14% | outcome [6] | Potency [7] | Potency [8] | outcome [9] | Potency [10] | Potency [11] | Potency [12] | Potency [13] | Potency [14] | Potency [15]

C[C@@H]1CC[C@]2(C(=O)O[C@@H]3O[C@H](CO[C@@H]4O[C@H](CO)[C@@H](O)[C@H](O)[C@H]4O)[C@@H](O)[C@H](O)[C@H]3O)CC[C@]3(C)C(=CCC4[C@@]5(C)CC[C@H](O)[C@](C)(C(=O)O)C5CC[C@]43C)[C@@H]2[C@]1(C)O (stereo not given in full)
inactive: outcome [1] | max response [2] 3.94% | outcome [3] | max response [4] 2.71% | max response [5] -11.7% | outcome [6] inactive [at 9.27 µM] | activity change, negative = cytotoxicity [7] -1.83% [at 11.6 µM] | activity change, negative = cytotoxicity [8] 5.32% [at 11.6 µM] | activity change, negative = cytotoxicity [9] 3.63% [at 11.6 µM] | activity change, negative = cytotoxicity [10] 6.01% [at 11.6 µM] | activity change, negative = cytotoxicity [11] 4.82% [at 11.6 µM] | activity change, negative = cytotoxicity [12] 10.6% [at 11.6 µM] | activity change, negative = cytotoxicity [13] 0.0588% [at 11.6 µM] | activity change, negative = cytotoxicity [14] 16.5% [at 11.6 µM] | activity change, negative = cytotoxicity [15] 3.28% [at 11.6 µM]

CC1(C)CC[C@]2(C(=O)O[C@@H]3O[C@H](CO)[C@@H](O)[C@H](O)[C@H]3O)[C@H](O)C[C@]3(C)C(=CCC4[C@@]5(C)CC[C@H](O[C@@H]6OC[C@@H](O)[C@H](O)[C@H]6O)[C@@](C)(C(=O)O)C5CC[C@]43C)[C@@H]2C1 (stereo not given in full)
inactive: max response [1] -8.24% | max response [2] -10.4% | outcome [3] | max response [4] -4.94% | max response [5] 4.43% | outcome [6] inactive [at 17.4 µM] | Potency [7] | Potency [8] | outcome [9] | Potency [10] | Potency [11] | Potency [12] | Potency [13] | Potency [14] | Potency [15]

CNc1nc(Nc2cn(C(C)(C)C#N)nc2C)ncc1C(F)(F)F
inactive: max response [1] 0.355% | max response [2] -5.29% | outcome [3] | max response [4] 6.02% | max response [5] -4.77% | outcome [6] | Potency [7] | Potency [8] | outcome [9] | Potency [10] | Potency [11] | Potency [12] | Potency [13] | Potency [14] | Potency [15]

O=C(/C=C/c1ccc(O)c(O)c1)O[C@H]1[C@@H]2C=CO[C@@H](O[C@@H]3O[C@H](CO)[C@@H](O)[C@H](O)[C@H]3O)[C@@H]2[C@@]2(CO)O[C@@H]12
inactive: max response [1] -3.33% | max response [2] -6.64% | outcome [3] | outcome [4] | max response [5] -4.11% | outcome [6] inactive [at 17.4 µM] | Potency [7] | Potency [8] | outcome [9] | Potency [10] | Potency [11] | Potency [12] | Potency [13] | Potency [14] | Potency [15]

O=C(Cc1ccccc1)OC[C@H]1O[C@H](O[C@H]2O[C@H](CO)[C@@H](O)[C@H](O)[C@H]2O)[C@H](O)[C@@H](O)[C@@H]1O
inactive: max response [1] -5.14% | max response [2] 4.52% | outcome [3] | max response [4] 9.38% | max response [5] 0.692% | outcome [6] inactive [at 17.4 µM] | Potency [7] | Potency [8] | outcome [9] | Potency [10] | Potency [11] | Potency [12] | Potency [13] | Potency [14] | Potency [15]

O=C(/C=C/c1ccc(O)cc1)OC[C@H]1O[C@@H](O/C(=C\c2ccccc2)C(=O)O)[C@H](O)[C@@H](O)[C@@H]1O
inactive: outcome [1] | max response [2] -7.06% | outcome [3] | outcome [4] | max response [5] 4.52% | outcome [6] inactive [at 17.4 µM] | Potency [7] | Potency [8] | outcome [9] | Potency [10] | Potency [11] | Potency [12] | Potency [13] | Potency [14] | Potency [15]

C[C@@H]1O[C@@H](O[C@H]2[C@@H]3C=CO[C@@H](O[C@@H]4O[C@H](CO)[C@@H](O)[C@H](O)[C@H]4O)[C@@H]3[C@@]3(CO)O[C@@H]23)[C@H](O)[C@H](OC(=O)/C=C/c2ccc(O)cc2)[C@H]1OC(=O)/C=C/c1ccc(O)cc1
inactive: max response [1] 4.25% | max response [2] -0.28% | outcome [3] | max response [4] 2.65% | max response [5] -10.1% | outcome [6] inactive [at 17.4 µM] | Potency [7] | Potency [8] | outcome [9] | Potency [10] | Potency [11] | Potency [12] | Potency [13] | Potency [14] | Potency [15]

COC(=O)C1=COC(OC2OC(CO)C(O)C(O)C2O)C2C(C)C(OC(=O)/C=C/c3ccc(O)cc3)C(O)C12 (stereo not given)
inactive: max response [1] 0.486% | max response [2] -0.112% | outcome [3] | max response [4] 1.09% | max response [5] -1.55% | outcome [6] inactive [at 17.4 µM] | Potency [7] | Potency [8] | outcome [9] | Potency [10] | Potency [11] | Potency [12] | Potency [13] | Potency [14] | Potency [15]

C[C@@H]1O[C@@H](O[C@H]2[C@H](O[C@H]3[C@H](O[C@H]4CC[C@@]5(C)C(CC[C@]6(C)C5CC=C5[C@@H]7CC(C)(C)C[C@@H](O)[C@]7(C)CC[C@]56C)C4(C)C)O[C@H](C(=O)O)[C@@H](O)[C@@H]3O)O[C@H](C(=O)O)[C@H](O)[C@@H]2O)[C@H](O)[C@H](O)[C@H]1O (stereo not given in full)
inactive: max response [1] -7.66% | max response [2] -8.11% | outcome [3] | outcome [4] | max response [5] 0.708% | outcome [6] inactive [at 9.27 µM] | activity change, negative = cytotoxicity [7] -4.31% [at 11.6 µM] | activity change, negative = cytotoxicity [8] -1.54% [at 11.6 µM] | activity change, negative = cytotoxicity [9] 12.7% [at 11.6 µM] | activity change, negative = cytotoxicity [10] -10.8% [at 11.6 µM] | activity change, negative = cytotoxicity [11] 5.18% [at 11.6 µM] | activity change, negative = cytotoxicity [12] 6.67% [at 11.6 µM] | activity change, negative = cytotoxicity [13] -0.21% [at 11.6 µM] | activity change, negative = cytotoxicity [14] 9.77% [at 11.6 µM] | activity change, negative = cytotoxicity [15] 12.6% [at 11.6 µM]
